Assay results published in PubChem BioAssay AID485344 (National Center for Advancing Translational Sciences (NCATS), 2010).
Screen size: about 340,000 compounds; about 6,900 (2%) were called active. What follows is part of a selection rich in actives, with near analogues and random picks from the rest. Values without a mark were called inactive. No stated cut-off is given here; in the data, active means inhibition above about 30%; inactive means below that, where a call was filed.

The compounds below were run against D(2) dopamine receptor (Homo sapiens) (UniProt P14416) (assay: HTS Assay for Allosteric Antagonists of the Human D2 Dopamine Receptor: Primary Screen for Antagonists). Conditions: HEK293 TREx D2 cells, calcium flux, dopamine EC80; at 10 µM; stronger effect = higher value.
D(2) dopamine receptor (Homo sapiens), sequence (P14416 whole entry, looked up): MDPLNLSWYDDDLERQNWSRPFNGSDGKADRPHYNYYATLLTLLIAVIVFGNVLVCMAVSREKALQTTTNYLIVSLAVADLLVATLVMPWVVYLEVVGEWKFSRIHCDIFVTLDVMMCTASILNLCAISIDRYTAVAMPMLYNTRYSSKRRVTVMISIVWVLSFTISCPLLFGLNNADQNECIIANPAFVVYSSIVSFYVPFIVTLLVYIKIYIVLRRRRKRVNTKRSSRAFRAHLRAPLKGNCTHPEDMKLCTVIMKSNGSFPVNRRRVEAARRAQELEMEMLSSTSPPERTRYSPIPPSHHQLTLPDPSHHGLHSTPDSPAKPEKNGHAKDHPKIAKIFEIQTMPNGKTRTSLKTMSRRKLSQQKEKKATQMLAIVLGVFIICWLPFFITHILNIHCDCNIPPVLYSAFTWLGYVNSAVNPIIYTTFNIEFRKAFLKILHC
Outline: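 Overnight-induced (tetracycline, 30 C) HEK293 T-REx cells carrying force-coupled D2 receive a no-wash calcium dye, then compound, then EC80 dopamine at 180 s; signals are read kinetically throughout.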
Further: 0% is about no effect.

Compound | inhibition
Cc1ccc(CN2CCN(c3ncccn3)CC2)c(C)c1 | 80% (active)
CCOC(=O)c1sc2nc(CSc3ccccc3)[nH]c(=O)c2c1C | 20.4%
CCOC(=O)C1(CCOC)CCN(Cc2ccc(C(=O)OC)cc2)CC1 | 5.1%
CC(C)(C)OC(=O)N/N=C/c1cn(-c2ccccc2)nc1-c1cccnc1 | -2.64%
COc1ccc(-n2nnnc2SCC(=O)NCc2cccs2)cc1 | -2.89%
CCc1ccc(NC(=O)Cn2ncn3c(cc4ccccc43)c2=O)cc1 | 12.2%
CN(C)CCCN1C(=O)CSC1c1ccc([N+](=O)[O-])cc1 (stereo unspecified) | 34% (active)
COc1ccc(NC(=O)c2sccc2SCC#N)cc1 | 31.6% (active)
COc1ccccc1C1=CC(=O)C[C@H](c2ccc(F)cc2)C1 | 4.4%
CC(C)(C)C(=O)OCc1nc(-c2ccc(O)c(O)c2)cs1 | 93.7% (active)
CCC(C)[C@H]1COCCS(=O)(=O)N1Cc1ccc(C)cc1 (stereo partly specified) | 36.6% (active)
Cc1c(NC(=S)NC(=O)CCc2ccccc2)c(=O)n(-c2ccccc2)n1C | 40.2% (active)
O=C(Nc1ccccn1)C1CCN(S(=O)(=O)c2ccc3c(c2)OCCO3)CC1 | -2.31%
Cn1c(N)c(C(=O)COC(=O)COc2ccc(Cl)cc2)c(=O)n(C)c1=O | 20.2%
CN(C)S(=O)(=O)c1cccc(NC(=S)NCc2ccc3c(c2)OCO3)c1 | 51.6% (active)
Cc1cccc(C)c1OCC(O)CN1CCCCC1 (stereo unspecified) | 13.3%
CC(C)C[C@H](NC(=O)C1CCC(CNC(=O)[C@@H]2CCCN2C(=O)OC(C)(C)C)CC1)C(=O)O (stereo partly specified) | -15.8%
Cc1ccccc1N1CCN(CCCN2C(=O)C3CCCCN3C2=O)CC1 (stereo unspecified) | -27.4%
Cc1ccc(C)c(CN2CCC(CNC(=O)Nc3ccc(C)c(F)c3)CC2)c1 | -38%
N#CCCN(C(=O)COC(=O)C1CCN(c2ccc(C(F)(F)F)cn2)CC1)c1ccc(F)cc1 | 5.59%
CCN(CC)CCC(c1ccc2c(c1)OCO2)c1c(OC)cc(OC)c2c(-c3ccccc3)cc(=O)oc12 (stereo unspecified) | 13.4%

Compound | inhibition
COc1ccc(N2CCN(C(C)=C3C(=O)c4ccccc4C3=O)CC2)cc1 | 14.9%
Cc1ccc(NC(=S)N(Cc2ccco2)C(C)c2cccs2)cc1 (stereo unspecified) | -6.52%
Cc1ccc(S(=O)(=O)N(C)C)cc1NC(=O)CN1c2cccc3cccc(c23)S1(=O)=O | 37% (active)
CC1CCCCC1NC(=O)CO/N=C/c1ccc(OC(F)F)cc1 (stereo unspecified) | 34.1% (active)
CC(OC(=O)Cc1ccc(F)cc1)C(=O)N1CCc2ccccc21 (stereo unspecified) | -8.93%
COc1ccccc1CNC(=O)COC(=O)CNS(=O)(=O)c1ccc(NC(C)=O)cc1 | 4.15%
O=C(CSc1ccccc1)Nc1cc(Cl)ccc1Oc1ccccc1 | 41.8% (active)
CCCCCCSc1ccc([C@@H]2[C@@H]3C(=O)N(CC)C(=O)[C@@H]3[C@]3(C(=O)OC)CCCCN23)cc1OC | 6.12%
O=C(/C=C/c1cccc([N+](=O)[O-])c1)OCC(=O)N1CCOCC1 | 13.9%
Cc1cc(=O)oc2cc(OCCC[n+]3ccccc3)ccc12 | 13.4%
COc1ccc(S(=O)(=O)N2CCCC2CNC(=O)C(=O)NC2CC2)cc1 (stereo unspecified) | 2.63%
CC(=O)c1cc(CN2CCC(C(=O)Nc3cccc(-c4cscn4)c3)CC2)cs1 | 10.7%
O=C(c1cccc(Cl)c1)N1CCN(Cc2ccccc2)CC1 | 7.63%
COc1ccccc1N1CC(O)=C(c2nc3ccccc3s2)C1=N | 16.1%
CCCCc1ccc(NS(=O)(=O)c2cccc(C(=O)N3CCCN(C)CC3)c2)cc1 | 16.6%
COc1cccc2[nH]c(C(=O)NCCc3ccccc3)cc12 | -14.1%
CC1(C)OC(=O)N2CCc3ccccc3C21C (stereo unspecified) | 40.5% (active)
Cc1ccccc1OCC(O)CN1CCN(c2ccccn2)CC1 (stereo unspecified) | 87.2% (active)
COCCn1c(C)cc(C(=O)CSc2ncnc3sc4c(c23)CCC4)c1C | 9.53%
CCOC(=O)C1=C(COC(=O)[C@H](C)NS(=O)(=O)c2ccccc2F)NC(=O)NC1C (stereo partly specified) | 11%
COC(=O)c1cccc(NC(=O)c2cccc(N3C(=O)CCC3=O)c2)c1 | 0.805%

Compound | inhibition
CCN1CCCC1Cn1cnc2c([nH]c3cc(OC)ccc32)c1=O (stereo unspecified) | 24.3%
CC(C(=O)N1CCc2ccccc21)N(C)CC(=O)Nc1ccc(F)cc1 (stereo unspecified) | 17.3%
O=C(c1ccccc1)c1ccc2nc(N3CCCCC3)c3nncn3c2c1 | -2.11%
O=C(NC1CCCCC1)c1cc(C2CC2)on1 | -9.03%
CCOC(=O)Cc1csc(SCC(=O)Nc2ccc(C)cc2F)n1 | 0.767%
Cc1cc(C)c(C#N)c(SCC(=O)N(CC(C)C)C2CCS(=O)(=O)C2)n1 (stereo unspecified) | 6.67%
O=S(=O)(c1ccc(Br)cc1)c1nc(-c2ccccc2)oc1N1CCOCC1 | 15.8%
O=S(=O)(O)Oc1c[nH]c2ccccc12 | 19.7%
Cc1ccccc1OCCC(=O)OCC(=O)NCCc1ccc(S(N)(=O)=O)cc1 | -20%
O=C(CCNS(=O)(=O)c1ccccc1)NCCSc1ccc(Br)cc1 | 45.1% (active)
CCCC(=O)OCC(=O)Nc1cc(Cl)ccc1[N+](=O)[O-] | -3.56%
Fc1cccc(Cl)c1CSc1ccc(-c2ccco2)nn1 | -10.9%
O=c1oc2ccc(C#CC3(O)CCCCC3)cc2cc1-n1cc(-c2ccsc2)nn1 | 2.59%
COc1ccc(OC)c(Nc2nc(-c3ccc(O)c(O)c3)cs2)c1 | -3.66%
O=C(Nc1ccon1)c1cccc(Cl)c1 | 18.9%
CCOC(=O)C(C)N(c1ccccc1Cl)S(C)(=O)=O (stereo unspecified) | -9.97%
Cc1ccccc1NC(=O)Cc1nc(COC(=O)c2cccnc2Cl)cs1 | 6.55%
COCc1c(C(=O)OCC(=O)Nc2ccc(OC(F)F)cc2)oc2ccccc12 | -10.8%
Cc1c(NC(=O)C(C)Oc2cccc(Cl)c2)c(=O)n(-c2ccccc2)n1C (stereo unspecified) | -1.16%
